Laboratory results published in PubChem BioAssay (NCI).
Compounds without any hit were thinned out: in the full panel of roughly 79,000, 15% have a hit. Calls of active or inactive are those of the source. No stated cut-off is given here; in the data, active means growth inhibition above about 70%; inactive means the rest.

Legend:
[1] = NCI Yeast Anticancer Drug Screen. Data for the rad50 strain (AID 155);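 further: 0% = growth of vehicle-only cultures of the same strain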; details: S. cerevisiae rad50 strain growth inhibition, stronger effect = higher value
In short: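 Inhibition values express reduced yeast growth in compound-treated cultures relative to vehicle-treated controls.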

[2] = NCI Yeast Anticancer Drug Screen. Data for the mec2-1 strain (AID 157); details: S. cerevisiae mec2-1 strain, stronger effect = higher value
In short: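 Using mec2-1 yeast: add compound, measure growth, express inhibition versus vehicle-treated cultures.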

[3] = NCI Yeast Anticancer Drug Screen. Data for the sgs1 mgt1 strain (AID 161);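 further: 0% = growth of cultures given vehicle only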; details: S. cerevisiae sgs1 mgt1 strain, stronger effect = higher value
In short: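 This yeast growth screen uses a strain with defined DNA-repair lesions; compound-treated growth is compared with vehicle-treated growth.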

[4] = NCI Yeast Anticancer Drug Screen. Data for the cln2 rad14 strain (AID 165);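 further: 0% = growth equal to vehicle treated cultures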; details: S. cerevisiae cln2 rad14 strain, stronger effect = higher value
In short: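 Yeast strain cln2 rad14, bearing defects in cell cycle control and DNA repair, serves as the test system; values reflect growth inhibition compared with vehicle.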

[5] = NCI Yeast Anticancer Drug Screen. Data for the bub3 strain (AID 167); details: S. cerevisiae bub3 mutant strain, stronger effect = higher value
In short: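 Steps: expose the mutant yeast strain to compound; grow alongside vehicle-treated cultures; measure growth; express inhibition against the vehicle cultures.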

[6] = NCI Yeast Anticancer Drug Screen. Data for the mlh1 rad18 strain (AID 175); details: S. cerevisiae mlh1 rad18 strain growth inhibition, stronger effect = higher value
In short: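 Steps: expose repair-defective yeast to compound; measure growth; express inhibition against vehicle-treated controls.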

[7] = at 5.0 µM (retest, dose inferred, filed as 0.5)
[8] = at 50.0 µM (retest, dose inferred, filed as 5.0)

Measured: growth inhibition

O=c1[nH]c2ccccc2c(O)c1/C=N/C(=S)NCCc1ccccc1
inactive: [1]; [7] 26% | [1]; [8] 28% | [1]; at 50.0 µM -41.5% | [2]; [7] 25% | [2]; [8] 22% | [2]; at 50.0 µM -21.8% | [3]; [7] 28% | [3]; [8] 29% | [3]; at 50.0 µM 5.4% | [4]; [7] 21% | [4]; [8] 11% | [4]; at 50.0 µM 9.6% | [5]; [7] 30% | [5]; [8] 20% | [5]; at 50.0 µM 4.65% | [6]; [7] 28% | [6]; [8] 22% | [6]; at 50.0 µM 7.5%

Clc1ccc(C(c2ccc(Cl)cc2)c2cncnc2)cc1
active: [1]; [8] 96% | [1]; at 50.0 µM 89.8% | [2]; [8] 99% | [2]; at 50.0 µM 90% | [3]; [8] 95% | [3]; at 50.0 µM 89.4% | [4]; [8] 98% | [4]; at 50.0 µM 89.2% | [5]; [8] 97% | [5]; at 50.0 µM 84.2% | [6]; [8] 97% | [6]; at 50.0 µM 86.8%
inactive: [1]; [7] 18% | [2]; [7] 6% | [3]; [7] 15% | [4]; [7] 10% | [5]; [7] 40% | [6]; [7] 13%

COc1c2c(cc3c1c(=O)c1ccccc1n3C)OCO2
inactive: [1]; [7] -12% | [1]; [8] 26% | [1]; at 50.0 µM 61.5% | [2]; [7] -4% | [2]; [8] 1% | [2]; at 50.0 µM 33.9% | [3]; [7] -5% | [3]; [8] 14% | [3]; at 50.0 µM 40.5% | [4]; [7] 18% | [4]; [8] 5% | [4]; at 50.0 µM -45.8% | [5]; [7] 2% | [5]; [8] 0% | [5]; at 50.0 µM 25.4% | [6]; [7] -29% | [6]; [8] 22% | [6]; at 50.0 µM 62.8%

CC1/C=C/C=C/CC/C=C/C=C/C=C/C=C/C(OC2OC(C)C(O)C(N)C2O)CC2OC(CC(O)C(O)CCC(O)CC(O)CC(O)CC(=O)OC(C)C(C)C1O)CC(O)C2C(=O)O (stereo not given)
inactive: [3]; [7] 56%
active: [1]; [7] 98% | [1]; [8] 100% | [1]; at 50.0 µM 99.3% | [2]; [7] 96% | [2]; [8] 100% | [2]; at 50.0 µM 99.3% | [3]; [8] 100% | [3]; at 50.0 µM 99.2% | [4]; [7] 93% | [4]; [8] 100% | [4]; at 50.0 µM 99.1% | [5]; [7] 99% | [5]; [8] 100% | [5]; at 50.0 µM 99.2% | [6]; [7] 97% | [6]; [8] 99% | [6]; at 50.0 µM 98.5%

C=C1C(=O)OC2C1CCC(=C)C1CC(O)C(=C)C12 (stereo not given)
inactive: [1]; [7] 3% | [1]; [8] 44% | [2]; [7] 11% | [2]; [8] 64% | [3]; [7] 0% | [4]; [7] 10% | [4]; [8] 39% | [5]; [7] 2% | [5]; [8] 65% | [6]; [7] 8% | [6]; at 50.0 µM 31.4%
active: [1]; at 50.0 µM 92.2% | [2]; at 50.0 µM 94.2% | [3]; [8] 70% | [3]; at 50.0 µM 93.6% | [4]; at 50.0 µM 92.4% | [5]; at 50.0 µM 92.5% | [6]; [8] 70%

CCN(CC)C(C)(C)C(=O)/C=C/c1ccc(Cl)cc1
inactive: [1]; [7] -5% | [1]; [8] 69% | [1]; at 50.0 µM 2.2% | [2]; [7] -15% | [2]; [8] 28% | [2]; at 50.0 µM 4.8% | [3]; [7] 24% | [3]; at 50.0 µM 24.9% | [4]; [7] -9% | [4]; [8] 26% | [4]; at 50.0 µM -5% | [5]; [7] 1% | [5]; at 50.0 µM 54.5% | [6]; [7] 46% | [6]; at 50.0 µM 19.7%
active: [3]; [8] 87% | [5]; [8] 82% | [6]; [8] 94%

COc1ccc(CCCC(=O)O)c2c(OC)cccc12
active: [1]; at 50.0 µM 80.8% | [4]; at 50.0 µM 72.2% | [6]; [8] 73% | [6]; at 50.0 µM 78.3%
inactive: [1]; [7] 14% | [1]; [8] 58% | [2]; [7] 0% | [2]; [8] 48% | [2]; at 50.0 µM 39.9% | [3]; [7] 7% | [3]; [8] 62% | [3]; at 50.0 µM 60.8% | [4]; [7] 23% | [4]; [8] 55% | [5]; [7] 4% | [5]; [8] 60% | [5]; at 50.0 µM 49.9% | [6]; [7] 5%

C/C(=N\NC(=S)Nc1ccc(N(C)C)cc1)c1ccccn1
active: [1]; at 50.0 µM 72.2% | [2]; at 50.0 µM 97.5% | [3]; [8] 74% | [3]; at 50.0 µM 79.7% | [4]; [8] 72% | [6]; [8] 78% | [6]; at 50.0 µM 82.3%
inactive: [1]; [7] -1% | [1]; [8] 23% | [2]; [7] -4% | [2]; [8] 68% | [3]; [7] -2% | [4]; [7] 1% | [4]; at 50.0 µM 31.8% | [5]; [7] -1% | [5]; [8] 35% | [5]; at 50.0 µM 46.3% | [6]; [7] -7%

CCCCCC/C=C/C#CCCCCCCCC(=O)O
inactive: [1]; [7] 30% | [1]; [8] 15% | [1]; at 50.0 µM 5.5% | [2]; [7] 21% | [2]; [8] 11% | [2]; at 50.0 µM 9.2% | [3]; [7] 33% | [3]; [8] 37% | [3]; at 50.0 µM 14% | [4]; [7] 17% | [4]; [8] 16% | [4]; at 50.0 µM 11.8% | [5]; [7] 19% | [5]; [8] 3% | [5]; at 50.0 µM 17.3% | [6]; [7] 57% | [6]; [8] 44% | [6]; at 50.0 µM -88.8%

COc1ccccc1NC(=O)/C(=C/c1ccccc1)C(C)=O
inactive: [1]; [7] -1% | [1]; [8] 12% | [1]; at 50.0 µM 48.6% | [2]; [7] -2% | [2]; [8] -2% | [2]; at 50.0 µM -3.05% | [3]; [7] 11% | [3]; [8] 12% | [3]; at 50.0 µM 16.7% | [4]; [7] 1% | [4]; [8] 21% | [4]; at 50.0 µM 49.1% | [5]; [7] -2% | [5]; [8] 25% | [5]; at 50.0 µM -4.75% | [6]; [7] 3% | [6]; [8] 26% | [6]; at 50.0 µM 66.5%
